Inconclusive results are not listed. Active and inactive are the calls of the source. Calls follow the shape of the dose curve; as a rule, active = well fitted curve in the direction sought with a large enough effect; inconclusive = small, poorly fitted or top-dose-only effect, or effect the other way, or another doubt; inactive = no such curve, though single readings can be large or run the other way.
Test: Confirmatory Assay to Find Inhibitors of T. brucei phosphofructokinase: Cytotoxictity in KB-3-1
Details: KB-3-1 human cells cytotoxicity counter-screen; series mostly up to 46.1 µM
From the text: Various species of the protozoan family Trypanosomatidae are responsible for a range of serious human diseases in tropical and subtropical areas of the world. […] Many of the disorders caused by trypanosomatids are fatal if left untreated, but most currently used drugs are inefficient and toxic.
Oxidative metabolism involving the mitochondrial tricarboxylic acid cycle and oxidative phosphorylation are repressed in these parasites, and recent RNA interference (RNAi) experiments have shown that even partial depletion of certain individual glycolytic enzymes can lead to the death of cultured parasites. One such glycolytic enzyme, phosphofructokinase (PFK), catalyzes the formation of fructose-1,6-bisphosphate (F1,6BP) and ADP from fructose-6-phosphate (F6P) and ATP, and in many metabolic circumstances makes an important contribution to the control of flux through the glycolytic pathway. As a specific glycolytic target, PFK is particularly attractive as it catalyzes the first irreversible step in glycolysis, and structural and kinetic studies have shown very substantial and essential differences from corresponding host enzymes, allowing for the discovery of parasite-selective inhibitors.
Confirmed qHTS active compounds were tested for toxicity against the KB-3-1 human cervical carcinoma cell lines. This line havs historically been used as representative human cells in in vitro Trypanosoma assays, and so provide a relevant surrogate for human cells in testing Tb PFK inhibitor toxicity.
NIH Chemical Genomics Center [NCGC]
NIH Molecular Libraries Probe Centers Network [MLPCN]
Assay Submitter (PI): Malcom Walkinshaw, University of Edinburg
KB-3-1 cells were dispensed into white solid 1536-microwell plates in 5 uL media (high glucose DMEM, 10% FBS) with a Thermo Multidrop. The plates were incubated at 37 degrees Celsius for 2 hours, and subsequently treated with compounds using the Kalypsys pin tool, delivering 23 nL of test compounds to each well. The plates were then incubated for an additional 72 hours at 37 degrees Celsius. Cytotoxicity was assessed by adding 2.5 uL of Cell-Titer Glo (Promega, Madison, WI) via Multidrop, incubating at room temperature for 10 min and reading luminescence on the Perkin Elmer ViewLux using a 1 second exposure and 1x binning. DMSO-treated cells were included as negative control, while media-only wells were used as a positive control equivalent to 100% cell toxicity for the sake of data normalization.
In the case of Cc1cc(NS(=O)(=O)c2ccc(NC(=O)c3ccc(Cl)c(Cl)c3)cc2)no1, the outcome is reported as “inactive”. For Cc1cc(NS(=O)(=O)C2CCN(C(=O)Cc3ccc(Cl)c(Cl)c3)CC2)no1, the outcome was “inactive”. For Cc1cc(NS(=O)(=O)c2ccc(NS(=O)(=O)Cc3ccc(Cl)c(Cl)c3)cc2)no1, the outcome was “inactive”. For Cc1cc(NS(=O)(=O)c2ccc(NC(=O)Cc3cccc(Cl)c3)cc2)no1, the outcome was “inactive”. With Cc1cc(NS(=O)(=O)c2ccc(N(C)C(=O)Cc3ccc(Cl)c(Cl)c3)cc2)no1 the outcome was “inactive”. In the case of Cc1cc(NS(=O)(=O)c2ccc(NC(=O)Cc3ccc(Cl)cc3)cc2)no1, the outcome is reported as “inactive”. In the case of Cc1cc(NS(=O)(=O)c2ccc(NC(=O)Cc3ccc4ccccc4c3)cc2)no1, the outcome is reported as “inactive”. For O=C(Cc1ccc(Cl)c(Cl)c1)Nc1ccc(S(=O)(=O)Nc2cccc(C(=O)O)c2)cc1, the outcome was “inactive”. For Cc1cc(NS(=O)(=O)c2ccc(NC(=O)Cc3ccc(C)c(F)c3)cc2)no1, the outcome was “inactive”. With Cc1cc(NS(=O)(=O)c2cccc(NC(=O)Cc3ccc(Cl)c(Cl)c3)c2)no1 the outcome was “inactive”. With O=C(Cc1ccc(Cl)c(Cl)c1)Nc1ccc(S(=O)(=O)Nc2cncnc2)cc1 the outcome was “inactive”. With COc1ccc(CC(=O)Nc2ccc(S(=O)(=O)Nc3cc(C)on3)cc2)cc1OC the outcome was “inactive”. For O=C(Cc1ccc(Cl)c(Cl)c1)Nc1ccc(S(=O)(=O)Nc2ccc(C(=O)O)cc2)cc1, the outcome was “inactive”. For Cc1cc(NC(=O)c2ccc(NC(=O)Cc3ccc(Cl)c(Cl)c3)cc2)no1, the outcome was “inactive”. For Cc1cc(N[S+](=O)([O-])c2ccc3cc(NC(=O)Cc4ccc(Cl)c(Cl)c4)ccc3c2)no1, the outcome was “inactive”. With Cc1cc(NS(=O)(=O)c2ccc(NC(=O)CCc3ccc(Cl)c(Cl)c3)cc2)no1 the outcome was “inactive”. With O=C(Cc1ccc(Cl)c(Cl)c1)Nc1ccc(S(=O)(=O)Nc2ccon2)cc1 the outcome was “inactive”. With Cc1cc(NS(=O)(=O)c2ccc(NC(=O)C(C)(C)c3ccc(Cl)c(Cl)c3)cc2)no1 the outcome was “inactive”. In the case of O=C(Cc1ccc(Cl)c(Cl)c1)Nc1ccc(S(=O)(=O)O)cc1, the outcome is reported as “inactive”. With Cc1cc(NS(=O)(=O)c2ccc(NC(=O)Cc3ccc(Cl)cc3Cl)cc2)no1 the outcome was “inactive”. For Cc1cc(NS(=O)(=O)c2ccc(NCCc3ccc(Cl)c(Cl)c3)cc2)no1, the outcome was “inactive”. In the case of COc1ccc(CC(=O)Nc2ccc(S(=O)(=O)Nc3cc(C)on3)cc2)cc1C, the outcome is reported as “inactive”. For Cc1cc(NS(=O)(=O)Cc2ccc(NC(=O)Cc3ccc(Cl)c(Cl)c3)cc2)no1, the outcome was “inactive”. With Cc1cc(NS(=O)(=O)CCNC(=O)Cc2ccc(Cl)c(Cl)c2)no1 the outcome was “inactive”. For Cc1cc(NS(=O)(=O)c2ccc(NC(=O)Cc3ccc(C)c(C)c3)cc2)no1, the outcome was “inactive”. In the case of Cc1cc(NS(=O)(=O)c2ccc(C(=O)NCc3ccc(Cl)c(Cl)c3)cc2)no1, the outcome is reported as “inactive”. With Cc1cc(NS(=O)(=O)c2ccc(NC(=O)Cc3ccc(Cl)c(Cl)c3)cc2)n(C)n1 the outcome was “inactive”. For Cc1cc(NS(=O)(=O)c2ccc(NC(=O)Cc3ccc(Cl)c(F)c3)cc2)no1, the outcome was “inactive”.
